# NPR1 activator: GC-A (human) enzyme activation. hit rate 0.14% among 370,000. activation, % at 10 µM. AID 1671463. HEK293 GC-A cells, cGMP TR-FRET, EC30 ANP; 0% at EC30 ANP, 100% saturating ANP; in the data active = activation above about 40%
# GC-B act: GC-B (human) receptor activation | P20594 | hit rate 0.11% among 370,000 | activation, % at 10 µM | HEK293-GC-B cells, CNP EC30, cGMP TR-FRET; 0% at EC30 CNP, 100% saturating CNP | AID 1920062;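 active = activation at 10 µM reaching about 35% in either raw or pattern-adjusted values, limit read from the data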
# aDG glyco act: alpha-DG glycosylation activation | Pro5-aDG cells, alpha-DG glycosylation AlphaScreen (IIH6); 0% Pro5, 100% B10-LARGE cell signal | activation, % at 10 µM | hit rate 0.22% among 360,000;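 active = activation of at least 8% versus controls, or a plate z-score of at least 8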;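 also: Pro5 are CHO cells carrying HIG-tagged alpha-DG that lacks glycosylation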
# FAS TE block: inhibitors of human fatty acid synthase thioesterase domain; recombinant FAS-TE, OMFH fluorogenic substrate, fluorescence endpoint; hit rate 0.67% among 360,000; inhibition, % at 15 µM; P49327;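 active = compounds whose normalised, plate-corrected inhibition of enzyme fluorescence in the single-dose primary screen is 50% or more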;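 also: 0% = DMSO with enzyme and 100% = substrate without enzyme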
# FAS-TE inh conf: confirmation of human fatty acid synthase thioesterase inhibitors | shares compounds with FAS TE block | inhibition, % at 15 µM | hit rate 45% among 2,300 | recombinant FAS-TE, OMFH fluorogenic substrate, fluorescence;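 active = compounds inhibiting the enzyme by at least 50% at 15 µM in any one of the replicates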;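 also: 0% = enzyme with DMSO only and 100% = wells lacking enzyme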
# Active calls of the source: *; . = no result shown. This is a sample that favours compounds with a hit; in the whole collection about 1.1% have one here.
SMILES,NPR1 activator,GC-B act,aDG glyco act,FAS TE block,FAS-TE inh conf
CCC(CO)n1c(SCc2cc([N+](=O)[O-])cc3c2OCOC3)nc2ccccc2c1=O (stereo not drawn),-6,-4,0,54*,16
CCS(=O)(=O)c1ncc(Cl)c(C(=O)Nc2ccccc2OC)n1,36,-2,0,15,.
Cc1ccc2nc(N/C(N)=N/S(=O)(=O)c3ccc([N+](=O)[O-])cc3)nc(C)c2c1,-9,-5,2,67*,55*
CCOC1=C2CN(S(=O)(=O)c3ccc(C)cc3)[C@H](c3cccc4ccccc34)C[C@H]2C(C#N)(C#N)C(C#N)(C#N)C1,.,.,1,63*,30
O=C(N[C@@H](Cc1cccnc1)C(=O)N1CCC[C@H]1C(=O)NCc1ccccc1)c1ccccc1,0,-5,.,.,.
Cn1c(SCC(=O)Nc2ccc(NC(=O)c3ccccc3F)cc2)nnc1-c1ccncc1,.,.,0,-5,.
O=C(Nc1cc(Cl)ccc1-n1cncn1)c1ccco1,-1,1,0,0,.
CSc1nc2ccccc2n1Cc1cccc([N+](=O)[O-])c1,-2,2,2,59*,29
CCOC(=O)[C@@]12CCC3=C1N(CCC3)C(=O)[C@H](CC(=O)NCCc1ccccc1OC)C2,1,3,.,.,.
COc1ccc2c(c1)OC[C@H]1[C@H]2N2C(=O)c3ccc(C)cc3NC(=O)[C@@]2(C)[C@H]1c1ccccc1,-2,7,0,90*,40
Cc1cc(C)c(-c2csc(NC(=O)c3cc([N+](=O)[O-])ccc3N3CCOCC3)n2)c(C)c1,7,2,0,65*,33
O=C(CC1C[C@H](C(=O)N2CCOCC2)[C@@]2(CCC3CCCC3)c3[nH]c4ccccc4c3CCN2C1=O)NCCN1CCOCC1 (stereo partly drawn),-14,-12,0,76*,87*
O=C(/C=C/c1cccc([N+](=O)[O-])c1)N1CCN(c2ccccn2)CC1,0,2,0,51*,42
C=C(C)CSc1ncc(-c2cccc(C(F)(F)F)c2)cn1,3,4,0,58*,36*
CCOC(=O)[C@@]12CN(C(=O)OC(C)(C)C)CC=C1N(Cc1ccc(OC)cc1)C(=O)[C@H]2CC(=O)N1CCC(c2ccccc2)CC1,-1,4,.,.,.
COc1ccccc1-c1cccc2c3c([nH]c12)[C@@H]1C[C@H]2[C@@H](C(=O)N1CC3)[C@H](C)ON2C,0,3,.,.,.
COc1ccc2c(c1)CCCN2C(=O)C1CCCN(S(=O)(=O)c2c(C(C)C)cc(C(C)C)cc2C(C)C)C1 (stereo not drawn),-3,-2,.,.,.
CCN(CCCNC(=O)c1c(C)cc(=O)oc1C)c1ccccc1,7,-4,0,17,.
C/C(=C/c1c[n+](Cc2ccc3c(c2)OCO3)c(N)[nH]1)Cn1[nH]c(=O)n(-c2ccccc2)c1=O,2,5,.,.,.
COC(=O)[C@H](C(C)C)N(Cc1cn(Cc2ccccc2)nn1)S(=O)(=O)c1ccc(F)cc1Br,-1,5,.,.,.
O=C(NCCN1C(=O)C2C3C=CC(C3)C2C1=O)c1cc(Cl)cc(Cl)c1 (stereo not drawn),0,0,.,.,.
O=C(/C=C/c1cccc([N+](=O)[O-])c1)NCCSCc1cccc(Cl)c1,-3,-5,0,58*,66*
O=C(N[C@@H](Cc1cccnc1)C(=O)N1CCC[C@H]1C(=O)NC1CCCC1)c1ccc(Cl)c(Cl)c1,-3,-4,.,.,.
CCOC(=O)C1CCN(C(=O)COc2ccc([N+](=O)[O-])cc2)CC1,4,1,0,59*,67*
O=C(Nc1c(C(=O)N2CCOCC2)cnn1-c1ccccc1)c1ccc([N+](=O)[O-])cc1,2,-2,0,52*,56*
Cc1cc2c(=O)oc(-c3ccccc3Br)nc2s1,-3,-8,0,59*,65*
CC(C)N1C(=O)S/C(=C\c2ccc(-c3ccc(Cl)c(C(=O)O)c3)o2)C1=O,2,-6,0,69*,75*
O=C(NNS(=O)(=O)c1ccc([N+](=O)[O-])cc1)c1ccc2ccccc2c1O,1,3,0,63*,77*
